# Screening results (PubChem)
# A selection: hits, their analogues and other compounds. The true share with any hit is near 20%.
# Shiga inhibitor = A qHTS for Small Molecule Inhibitors of Shiga Toxin | Vero cells, Shiga toxin protein synthesis inhibition reporter | inhibition, % at 38.7 µM | hit rate 9.2% among 290,000 | AID 2315, 2010; in the data active = inhibition mostly above about 28%, no sharp cut-off; inactive = mostly below about 43%; note: 0% is about no effect
# HCMV antiviral = qHTS Assay for inhibitors of the human cytomegalovirus (HCMV). HFF cells, HCMV-luciferase reporter, 72 h; hits give low values. hit rate 4.5% among 410,000. activity change, negative = inhibition, % at 57.5 µM; in the data active = activity change below about -60%; inconclusive = no clear call, values can overlap the other calls; inactive = above about -39%; note: % is set by controls: 0 for no effect and ±100 for the full control effect
#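 Screen run at 2 compound doses on HFFs infected with reporter HCMV, MOI 1 PFU/cell. Luciferase activity from cell lysates at 72 h post infection gave inhibition relative to buffer-only and Salinomycin wells.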
# Pf growth 96h = Primary qHTS for delayed death inhibitors of the malarial parasite plastid, 96 hour incubation; P. falciparum luciferase reporter growth, 96 h; Potency, µM (titrated, usually from 28.7 µM), without a hit: at the highest dose activity change, negative = inhibition, hits mostly inhibitors; hit rate 6.9% among 320,000; AID 504834, 2011; note: potency is the fitted concentration of half-maximal effect; % is set by controls: 0 for no effect and ±100 for the full control effect
#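 96 h incubation, 37 C, 5% CO2, of luciferase-reporter P. falciparum-infected RBCs (2% hematocrit, 0.05% parasitemia final) with test compounds; endpoint luminescence.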
# Pf growth 48h = Primary qHTS for delayed death inhibitors of the malarial parasite plastid, 48 hour incubation. Potency, µM (doses to about 28.7 µM), for the others: at the highest dose activity change, negative = inhibition, actives largely listed as inhibitors. P. falciparum luciferase growth in erythrocytes, 48 h. hit rate 5.9% among 310,000; note: potency is the fitted concentration of half-maximal effect; % is set by controls: 0 for no effect and ±100 for the full control effect
#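 Erythrocytes infected with P. falciparum carrying an integrated firefly luciferase reporter (2% hematocrit, 0.1% parasitemia final) were exposed to compounds in RPMI 1640 with 0.5% Albumax at 37 C, 5% CO2. Growth inhibition was scored as reduced luminescence.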
# CHX counter = Cycloheximide Counterscreen for Small Molecule Inhibitors of Shiga Toxin; cell reporter, cycloheximide protein synthesis inhibition counterscreen; max response, %; hit rate 12% among 300,000; AID 2314, 2010; in the data active = max response mostly above about 13%, no sharp cut-off; inactive = mostly below about 14%; note: read at 38.3 µM for the half of the compounds with a filed dose; 0% is about no effect
# Starred values were filed as active, the others as inactive; ? = inconclusive; . = no result shown. Unless noted, calls come from the whole dose curve; as a rule, active = well fitted inhibition curve with a large enough effect; inconclusive = small, poorly fitted or top-dose-only effect, or another doubt; inactive = no such curve, though single readings can be large or run the other way.
SMILES,Shiga inhibitor,HCMV antiviral,Pf growth 96h,Pf growth 48h,CHX counter
CCOC(=O)N1CCN(C(=O)/C(=C/c2cccs2)NC(=O)c2cccs2)CC1,-10,-17,3%,17%,-1
O=S(=O)(NCCc1csc(-c2ccc(F)cc2)n1)c1ccc(Cl)cc1,.,-33,.,.,.
O=C1CC(c2ccc3c(c2)OCO3)Sc2nc3ccccc3n21 (stereo unspecified),106*,?,0%,-21%,51*
COC(=O)c1ccc(/C=N\NC(=O)c2c(C)nc3ccc(Cl)cn23)cc1,-4,.,?,50%,-1
COc1cccc(OCCCN2CCN(S(=O)(=O)c3ccc(NC(C)=O)cc3)CC2)c1,-8,-81*,?,.,-2
Cc1ccc(/C=C/C(=O)c2ccccc(=O)c2O)c(C)c1,30*,-82*,9.3µM*,?,20
Cc1cc(S(=O)(=O)NCc2ccc(S(N)(=O)=O)cc2)c(C)s1,-20,11,?,-6%,-7
CC(C)(C)OC(=O)N1CCN(C(=O)[C@H](Cc2ccc(O)cc2)n2cc(CCO)nn2)CC1,-14,2,30%,35%,-3
CCCn1cc(NC(=O)c2cc(-c3ccccc3)on2)cn1,68*,31,73%,.,35*
C[C@H]1CN([C@@H](C)CO)C(=O)CCCn2cc(nn2)CO[C@@H]1CN(C)S(=O)(=O)c1ccc(Oc2ccccc2)nc1,.,13,.,.,.
O=C(NN1CCOCC1)c1cc(-c2ccc(Br)cc2)nc2ccccc12,13,-60*,35%,11%,-3
NC(=O)c1ccc(NC(=O)COC(=O)C2(c3ccccc3F)CCCC2)cc1,-4,91,1%,-2%,-3
COc1ccc(NC2c3ccccc3C(=O)N2c2cccnc2)cc1 (stereo unspecified),8,41,10µM*,?,-1
O=C(Cn1nnc(-c2ccccc2)n1)c1ccccc1,84,-22,?,8%,2
NS(=O)(=O)c1ccc(CNC(=O)Cn2nc(C(F)F)cc2C(F)F)cc1,.,-20,-14%,8%,.
Cc1ccc(CNC(=O)CSCc2ccccc2F)cc1,55,57,?,110%,39*
O=C(NN1CC(C(=O)OCc2ccccc2F)CC1=O)c1ccccc1 (stereo unspecified),-3,-35,-20%,16%,19
Oc1ccc(-c2csc(Nc3cccc4ccccc34)n2)cc1O,11,-36,-98%,?,8
CC(Nc1ncnc2nc[nH]c12)c1ccccc1 (stereo unspecified),12,?,13µM*,?,2
CC(C)CNC(=O)c1cccc(Cn2cc(Cl)cn2)c1,37,38,10µM*,-4%,-4
CC1(C)CC(=O)c2cc(OCC(=O)NCCN3CCCc4ccccc43)ccc2O1,-13,34,-35%,-22%,-3
O=C(c1ccc(C#CC2(O)CCCCC2)cc1)N1CCN(Cc2ccccc2)CC1,-26,17,10µM*,?,-2
CC(C)c1onc(C(=O)N(C)C2CCCCC2)c1[N+](=O)[O-],23,?,12%,?,26*
COc1ccc(S(=O)(=O)N(C)CC(=O)N2CCN(C)CC2)cc1Cl,3,-100*,0%,19%,2
CCOC(=O)CSc1nnc(Cc2ccc(OC)cc2)n1-c1ccccc1,8,-109*,.,8%,1
SMILES,Shiga inhibitor,HCMV antiviral,Pf growth 96h,Pf growth 48h,CHX counter
Cn1cccc1CNC(=O)Nc1ccc(Cl)cc1,59*,-4,51%,45%,49*
Cc1ccc(CNC(=O)Nc2ccccc2)n1C,28,100,59%,59%,17*
Oc1ccccc1OCCOc1ccccc1OCCOc1ccccc1O,41,-14,?,?,9.8*
COC(=O)[C@@]1(Sc2ccc(OC)cc2)CC(=O)N[C@@H]1c1ccccc1,.,7,.,.,.
CC1(C(=O)NS(=O)(=O)c2ccccc2Cl)CCN1C(=O)C/C=C/c1ccccc1 (stereo unspecified),.,-29,.,.,.
Cc1cc(C)nc(Nc2cccc(Cl)c2)n1,34,-16,15%,33%,15*
Clc1ccsc1-c1ccnc(-n2cccc2)n1,52*,79,23%,19%,22*
Cc1ccc(S(=O)(=O)CC(CN2CCOCC2)N2CCOCC2)cc1 (stereo unspecified),-6,-15,-18%,0%,-1
COc1cccc(OCCn2c(-c3ccc(Cl)cc3)nc3ccccc3c2=O)c1,.,21,.,.,.
CCCCn1c(=O)nc2n(-c3ccc(F)cc3)c3ccccc3cc-2c1=O,.,-4,.,.,.
COc1cc(OC)c2ccc(=O)oc2c1C(CCN1CCOCC1)c1ccc(N(C)C)cc1 (stereo unspecified),-8,.,.,.,-1
CCOC(=O)c1ccc(NC(=O)N2CCCCC2)cc1,78*,.,211%,.,41*
COc1ccc(C(=O)CSc2nc3c(c(=O)n(C)c(=O)n3C)n2C)cc1,-5,.,-29%,7%,-1
O=C(Nc1cccc(F)c1)C1CCN(C(=O)c2ccccc2Cl)CC1,-11,-2,.,-18%,-2
CN1/C(=C\C=C2C(=O)NC(=S)NC2=O)C(C)(C)c2ccccc21,-13,-20,-7%,16%,-1
CCC(=O)Nc1ccccc1C(=O)OC(c1ccccc1)c1ccccc1,3,-5,?,?,1
C/C(=N/NS(=O)(=O)c1ccc(C)cc1)c1c[nH]c2ccccc12,-4,20,1.3µM*,0%,-1
O=C(O)Cc1sc(Nc2ccccc2)nc1-c1cccs1,65*,-8,113%,60%,26*
O=C(N/N=C\c1cc(Cl)ccc1O)c1ccc(S(=O)(=O)N2CCCCC2)cc1,-10,-103*,2.9µM*,2.6µM*,-1
COc1cc(CNC(=O)CCn2nc(C)c3c(C)n(-c4ccccc4)nc3c2=O)cc(OC)c1OC,-1,?,?,-19%,-3
COc1ccc(NC(=O)CCCS(=O)(=O)c2nc(-c3ccc(OC)c(OC)c3)cc(C(F)(F)F)n2)cc1OC,40,-100*,.,.,13
COc1cc(CNCc2cccnc2)ccc1OCc1ccccc1,76*,-39,67%,65%,36*
O=C(CSc1ccc(Cl)cc1)Nc1ccc(N2CCN(C(=O)c3ccco3)CC2)cc1,-5,2,.,12µM*,-2
Cc1ccc(CNC(=O)CCCc2cn(C)c3ccccc23)cc1,3,16,?,-4%,-2
Oc1ccc(/C=N/NC(=S)N/N=C/c2ccc(O)cc2)cc1,62*,?,6%,75%,40*
C=CCC1(CC=C)CCCN1C(=O)CC1C(=O)NCCN1Cc1cccc(OC)c1 (stereo unspecified),-5,-24,-20%,?,-3
